Source: PubChem BioAssay (Tox21)
Records with an inconclusive call do not appear. Activity calls are given as the source filed them. Calls follow the shape of the full dose curve.

assay: qHTS assay for small molecule agonists of the p53 signaling pathway (AID 651631); details: HCT-116 p53RE-bla reporter, beta-lactamase FRET ratio, 16 h; series mostly up to 73.3 µM; activation: at the top concentration; also: nearly all actives have a fitted effect of over 15% in size
Summary of the method: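 Fluorescence intensity from cleaved LiveBLAzer B/G substrate (2 h, room temperature) served as the signal. Beforehand, HCT-116 reporter cells bearing p53 response elements were treated 16 h at 37 °C with DMSO-dissolved compounds.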
% is scaled to controls: 0 for no effect and ±100 for the full control effect.

Row | Structure (SMILES) | activation | Potency
1 | CCCc1nn(C)c2c(=O)[nH]c(-c3cc(S(=O)(=O)N4CCN(C)CC4)ccc3OCC)nc12 | -2.88% (inactive) | 
2 | CO[C@@]1(NC(=O)CSC[C@@H](N)C(=O)O)C(=O)N2C(C(=O)O)=C(CSc3nnnn3C)CS[C@@H]21 | -3.25% (inactive) | 
3 | CN(C)CCN(C)CCN(C)C | -4.76% (inactive) | 
4 | Cc1ccc(C(=O)Nc2ccc(S(=O)(=O)O)c3cc(S(=O)(=O)O)cc(S(=O)(=O)O)c23)cc1NC(=O)c1cccc(NC(=O)Nc2cccc(C(=O)Nc3cc(C(=O)Nc4ccc(S(=O)(=O)O)c5cc(S(=O)(=O)O)cc(S(=O)(=O)O)c45)ccc3C)c2)c1 | -1.71% (inactive) | 
5 | C=C(C)C(=O)OCCOCCOCCOCCOC(=O)C(=C)C | -1.5% (inactive) | 
6 | OCCCCCO | -1.33% [at 95.1 µM] (inactive) | 
7 | CO[Si](C)(OC)c1ccccc1 | 4.39% (inactive) | 
8 | CC1=NS(=O)(=O)c2cc(Cl)ccc2N1 | -2.26% (inactive) | 
9 | CCOC(=O)CCC(=O)OCC | -2.49% (inactive) | 
10 | CC1(C)[C@@H]2CC[C@@]1(C)[C@H](O)C2 | 1.35% (inactive) | 
11 | CCCC(C)C(=O)OCC (stereo unspecified) | -1.9% (inactive) | 
12 | CCCCS(=O)(=O)N[C@@H](Cc1ccc(OCCCCC2CCNCC2)cc1)C(=O)O | -2.47% (inactive) | 
13 | c1coc(CNc2ncnc3nc[nH]c23)c1 | -1.35% (inactive) | 
14 | CCOC(=O)COc1cc(-n2ncc(C(F)(F)F)c(C)c2=O)c(F)cc1Cl | -2.44% (inactive) | 
15 | CC(C)CCCO | -1.6% (inactive) | 
16 | CC(=O)N1C[C@H](O)C[C@H]1C(=O)O | 3.27% (inactive) | 
17 | O=S(=O)(O)c1cccc2c(S(=O)(=O)O)cccc12 | -2.19% (inactive) | 
18 | C=CN1CCCCCC1=O | 2.1% (inactive) | 

Row | Structure (SMILES) | activation | Potency
19 | C[N+]1(C)[C@@H]2CC(OC(=O)[C@H](CO)c3ccccc3)C[C@H]1[C@@H]1O[C@@H]12 (stereo partly specified) | -2.35% (inactive) | 
20 | CC(C)C[C@@H](N)C(=O)O | 6.54% (inactive) | 
21 | CCCCCCCCCCCCSC | 1.18% (inactive) | 
22 | C=CCOCC(O)CO (stereo unspecified) | -1.29% (inactive) | 
23 | CC(=O)Oc1cccc(C)c1 | -4.69% (inactive) | 
24 | CC1=CCC(O)(C(C)C)CC1 (stereo unspecified) | 4.43% (inactive) | 
25 | CCOC(=O)COC(=O)c1ccccc1C(=O)OCC | 1.16% (inactive) | 
26 | COC(=O)Nc1ccc(Cl)c(Cl)c1 | 6.32% (inactive) | 
27 | CCCCCCC1CCC(=O)O1 (stereo unspecified) | -2.12% [at 95.1 µM] (inactive) | 
28 | CC[C@H]1OC(=O)[C@H](C)[C@@H](O[C@H]2C[C@@](C)(OC)[C@@H](O)[C@H](C)O2)[C@H](C)[C@@H](O[C@@H]2O[C@H](C)C[C@H](N(C)C)[C@H]2O)[C@](C)(OC)C[C@@H](C)C(=O)[C@H](C)[C@@H](O)[C@]1(C)O |  | inactive
29 | C=CC(C)(CCC=C(C)C)OC(=O)CC (stereo unspecified) | 0.564% (inactive) | 
30 | CC(=O)c1ccc2ccccc2c1 | 2.8% (inactive) | 
31 | CC(C)(C)C(=O)Oc1ccc(S(=O)(=O)Nc2ccccc2C(=O)NCC(=O)O)cc1 | 1.74% (inactive) | 
32 | CC(N)C12CC3CC(CC(C3)C1)C2 (stereo unspecified) | -2.86% (inactive) | 
33 | O=C(O)c1cc(C(=O)O)cc(C(=O)O)c1 | 0.518% [at 95.1 µM] (inactive) | 
34 | CCC(=O)OCc1ccccc1 | 8.67% (inactive) | 
35 | CC(C)C1CCC(O)CC1 (stereo unspecified) | 0.787% (inactive) | 
36 | COc1cc(C(=O)OC(COCCC(C)C)CN2CCOCC2)cc(OC)c1OC (stereo unspecified) | -3.02% (inactive) | 
